Experimental data published in the supplement of paper PMC6555819.

Tested on: PPARg:RXRa IVT, anti-PPARg (NR concentration 270 nM, RXRa partner concentration 90 nM)
Assay: PBM binding z-score (relative to random genomic background probes); higher = stronger binding; sequences stand for … in GC…GCGATTGACAGCGTAGAATGAAGG
Procedure, shortened: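 On custom Agilent 4×180K arrays, double-stranded probes with 34-nt variable regions carried direct-repeat seeds, single-nucleotide variants, half-site ablations or random human genomic background. Ligand-free nuclear receptor dimers were applied for 1 h, and binding was read with antibodies against each partner (one per run). Binding z-scores come from regression-normalized fluorescence, with the random background probes as reference.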

| Sequence | PBM binding z-score |
| --- | --- |
| CCTAGTTGGTCAGCAGGTCACACACCGGATATGA | 2.95 |
| AGTCAAAGTTCAGGAGGAGGTAACGTAAAGCACG | 2.24 |
| CCAGACAGGTGAGAAGTTAACTCAGCCTCGATTA | 0.347 |
| TCGAGTAGGTTAGTCGGGGCATTAAGCCAACATA | 1.85 |
| CCTTCTGGGCCACGAAAGGTCATTGATTCAGTGA | 5.14 |
| TGTCAAAGTTCAAAGGTAACGTTAGTATCCACAC | 4.64 |
| GCGAGTTGGTCAGTAAAAGGTCACACACCGGTCG | 2.26 |
| ATATGTAGGTTAAGGGACATTCAGGTTGGTTCGC | 6.99 |
| CCTATTAGTTGGCCATAAGGGCAACCGAAGCTCG | 0.608 |
| GCTGCTAGGTCAAATGATGGTCAGCTAAAGCTCG | 4.16 |
| GCAGACAGGTGAAACGCAGGTCACTCAGGGTGGC | 1.6 |
| TCTATTAGTTGATTAGGACAACCGAAACAGCGGA | 0.979 |
| ACTATTAGTTGACTCAGGGCAACCGATACGACGC | 0.739 |
| ATCTCTACGTAAAGATAGTTCAGTGAATGCAAAT | 0.188 |
| CGTTACGGGTCACGAGGTTATAGCACGACGAGCG | 5.57 |
| TTTCAAAGTTCAAAGGTAACGTAAGTATCCACAC | 2.61 |
| TCTGGCAGGCCAGAGGGTCACTCAAGAGGTACGG | 0.182 |
| TCATATAGGTAAAGGTGTAAGTCGAACGATATGA | 3.04 |
| TTATATAGGTAAAGGTGAAAGTCGAACGATATGA | 6.52 |
| GATACAGGGTCACGGCCAGAGTACGCGTATTGAT | 5.49 |

| Sequence | PBM binding z-score |
| --- | --- |
| GCTAGCAGGCAATTTGGGTCACTCAATGACGGGC | 2.92 |
| CCTAGCCGGCCAGGGTCACTCAAGCATTTCGCTT | 0.147 |
| ACGGACAGGTGAGTGAAGGTAACTCAGCTGGACG | 0.578 |
| ATCTCTAGGTAACCAAGTTCAGTGGATGCCGAAC | 2.83 |
| CCTAGCAGGCCAATCTGGGGCACTCAAGGCTTGA | 3.96 |
| CGTCCAAGGACAAAGGTCAGTGAAGAGATGACGG | 2.78 |
| GATACAGGGTCAAGGCTAGAGTACGCGTATTGAT | 3.94 |
| AATACAGGGTCTTCGTAGGCCAGAGTACGCACAG | 0.764 |
| CCTACTGGGCCAAGGTCATGGATCAGTCAAAGCA | 4.9 |
| GGAACGCGGGCAAAGTTGATAGCATCTGTCGACG | 0.502 |
| ACTATTAGTTGAGACGATGGCAACCGATAGGTTG | 0.0295 |
| CAGCCTATGTCAGGGCCAGTATAGGAGGAACGTT | -0.807 |
| CCGACTGGGGCTAGGTTACCATAACGCACAGCCA | 0.0447 |
| CGAACTAGGTCATTGACAGGACTGTGAATAGTAA | 8.16 |
| CGAACGAGGGCCTGAGTTGATAGCAAATGCCGAT | -0.278 |
| GCTAGTAGGCCATTTGGGTCACTCAATGACGGGC | 5.02 |
| GCTGCTAGGTGAGGTTGGTCAGCTAACGGGTACG | 0.995 |
| ATACCAGGGTGATCGTGAGGTCGTTGATACTAAC | 1.34 |
| GCTAGCAGGCCATTTGGGTGACTCAATGACGGGC | 0.949 |
| GCTGCTAGGTCAGGTTGGTCAGCAAACGGGTACG | 2.2 |
